PubChem BioAssay (EPA / NIEHS)
Activity calls are given as the source filed them. How the source made its calls: active means hit-call score of the fitted dose curve at least 0.9, where 1 is the maximum; inactive means score below 0.9.

Experiment: ATG_Oct_MLP_CIS: Attagene CIS-FACTORIAL HepG2 Assay for human Octamer-Binding Transcription Factor (Oct) (AID 2282993)
Conditions: HepG2 Attagene cis-factorial Oct reporter, mRNA; actives raise or lower the signal
How it was run: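 Multiplexed cis-reporter assay in human liver HepG2 cells, 24 h incubation. Reporter RNA amplified and labelled, then resolved by capillary electrophoresis; DMSO serves as negative control and baseline.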

Compound	outcome	AC50
CC1(C)S[C@@H]2[C@H](NC(=O)[C@H](N)c3ccccc3)C(=O)N2[C@H]1C(=O)O	inactive	
CCC(C)(CCC(C)C)C(=O)O (stereo not given)	inactive	
Cc1cc(C)c(S(=O)(=O)O)cc1N=Nc1cc(S(=O)(=O)O)c2ccccc2c1O	inactive	
CCCc1c(OCCCCc2nn[nH]n2)ccc(C(C)=O)c1O	inactive	
Clc1ccccn1	inactive	
c1cc(N(CC2CO2)CC2CO2)ccc1Cc1ccc(N(CC2CO2)CC2CO2)cc1 (stereo not given)		8.18 µM (active)
CCCCCCOC(=O)CCCCCCCC(=O)OCCCCCC	inactive	
CC1=NN(c2cc(Cl)c(S(=O)(=O)O)cc2Cl)C(=O)C1N=Nc1ccc(S(=O)(=O)O)cc1 (stereo not given)	inactive	
O=C(O)Cc1c[nH]c2ccccc12	inactive	
CCCCCCCCCCC1CO1 (stereo not given)	inactive	
NCc1ccccc1	inactive	
O=[N+]([O-])c1ccc2nc[nH]c2c1	inactive	
CCCCn1cc[n+](C)c1	inactive	
CC(C)CC(=O)O	inactive	
C[Si](C)(C)O[Si](C)(C)O[Si](C)(C)C	inactive	
Cc1cc(O)cc(C)c1Cl		100 µM (active)
CC(C)n1c(/C=C/[C@@H](O)C[C@@H](O)CC(=O)O)c(-c2ccc(F)cc2)c2ccccc21	inactive	
CC1=C(CC=O)C(C)(C)CCC1	inactive	
CC(O)(P(=O)(O)O)P(=O)(O)O	inactive	
Cc1cccnc1	inactive	
Cc1ccccc1S(N)(=O)=O	inactive	
C=C(C)C(=O)OCC1CCCO1 (stereo not given)	inactive	
OCCOCCOCCOCCOCCO	inactive	
C1=CCC=C1	inactive	
CC(C)CC(=O)CC(C)CC(C)C (stereo not given)	inactive	
